Results filed as inconclusive are left out. A call without a number means that no potency is given here. Values without a mark were called inactive. Active and inactive are the calls of the source. The call rests on the fitted dose curve; in most records, active means well fitted curve in the direction sought with a large enough effect in the repeat runs; inconclusive means weak or mixed curves; inactive means no such curve, though single readings can be large; an effect the other way counts as inactive or inconclusive.
Experiments:
[1] = A CellTox Green Cytotoxicity Assay to monitor cytotoxicity in HEK293 cells - 40 hour (AID 1224871); further: nearly all actives have a fitted effect of over 45% in size
Method in brief: (§1)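 HEK293 cells premixed with CellTox Green dye were seeded at 600 cells/well and left 5 h at 37 C/5% CO2 before pin transfer of 23 nL compound in DMSO. Fluorescence from dye bound to dead-cell DNA was read during 40 h treatment.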

[2] = qHTS RealTime-Glo MT Cell Viability Assay in HEK293 cells - 16 hour (AID 1224872); further: nearly all actives have a fitted effect of over 50% in size
Method in brief: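 Luminescence generated by NanoLuc from substrate produced by living HEK293 cells served as the viability signal. Each value reflects the reading at its stated time point during continuous 40 h compound exposure at 37 C.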

[3] = qHTS RealTime-Glo MT Cell Viability Assay in HepG2 cells - 8 hour (AID 1224873); further: nearly all actives have a fitted effect of over 55% in size
Method in brief: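 HepG2 cells mixed with RealTime-Glo MT reagents (NanoLuc plus cell-permeant prosubstrate) were seeded at 600 cells/well, incubated 5 h at 37 C/5% CO2, then pinned with compounds in DMSO; nonlytic luminescence tracked viability during 40 h treatment.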

[4] = qHTS RealTime-Glo MT Cell Viability Assay in HEK293 cells - 40 hour (AID 1224874); settings: RealTime-Glo luminescence; max response: stronger effect = lower value; further: nearly all actives have a fitted effect of over 50% in size
Method in brief: (§2)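 HEK293 cells mixed with RealTime-Glo reagents (NanoLuc plus cell-permeant prosubstrate) at 600 cells/well, preincubated 5 h at 37 C/5% CO2, then given 23 nL compound in DMSO. Nonlytic luminescence from viable cells was read at 0, 8, 16, 24, 32 and 40 h.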

[5] = A CellTox Green Cytotoxicity Assay to monitor cytotoxicity in HEK293 cells - 24 hour (AID 1224875); further: nearly all actives have a fitted effect of over 45% in size
Method in brief: as §1

[6] = qHTS RealTime-Glo MT Cell Viability Assay in HepG2 cells - 32 hour (AID 1224877); further: nearly all actives have a fitted effect of over 55% in size
Method in brief: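 Tox21 10K library screened in qHTS format on HepG2 cells carrying RealTime-Glo reagents. Compounds were added after a 5 h preincubation, and the luminescent signal from continuous culture was measured repeatedly during 40 h treatment.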

[7] = A CellTox Green Cytotoxicity Assay to monitor cytotoxicity in HepG2 cells - 40 hour (AID 1224879); further: nearly all actives have a fitted effect of over 40% in size
Method in brief: (§3)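 HepG2 cells were seeded together with the CellTox Green dye at 600 cells/well, left 5 h at 37 C/5% CO2, then given compounds in DMSO. Fluorescence from dye bound to dead-cell DNA was read repeatedly over 40 h of treatment at 37 C.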

[8] = qHTS RealTime-Glo MT Cell Viability Assay in HEK293 cells - 0 hour (AID 1224880); further: nearly all actives have a fitted effect of over 45% in size
Method in brief: as §2

[9] = A CellTox Green Cytotoxicity Assay to monitor cytotoxicity in HepG2 cells - 16 hour (AID 1224876); further: nearly all actives have a fitted effect of over 45% in size
Method in brief: as §3

[10] = A CellTox Green Cytotoxicity Assay to monitor cytotoxicity in HepG2 cells - 24 hour (AID 1224878); further: nearly all actives have a fitted effect of over 45% in size
Method in brief: as §3
Potency means the concentration at half of the fitted maximal effect.

SMILES | Potency [1] | Potency [2] | Potency [3] | max response [4] [%] | Potency [5] | Potency [6] | Potency [7] | Potency [8] | Potency [9] | Potency [10] | Potency [4]
CCOC(=O)Cc1cccc2ccccc12 | inactive | inactive | inactive | -4.39 | inactive | inactive | 21.9 µM (active) | inactive | – | – | –
CCn1cc(C(=O)O)c(=O)c2cnc(N3CCNCC3)nc21 | inactive | inactive | – | 6.48 | inactive | inactive | inactive | – | inactive | inactive | –
CCCNCC(O)COc1ccccc1C(=O)CCc1ccccc1 (stereo unspecified) | inactive | 2.13 µM (active) | inactive | – | inactive | inactive | – | – | – | – | 2.39 µM (active)
CCOc1ccc(N=Nc2ccc(/C=C/c3ccc(N=Nc4ccc(OCC)cc4)cc3S(=O)(=O)O)c(S(=O)(=O)O)c2)cc1 | inactive | inactive | inactive | -1.09 | inactive | – | inactive | inactive | inactive | inactive | –
CN(C)CCCN1c2ccccc2Sc2ccccc21 | inactive | inactive | inactive | -25.3 | inactive | inactive | 23.9 µM (active) | – | – | 26.8 µM (active) | –
O=C(c1ccc(F)cc1)C1CCN(CCn2c(=S)[nH]c3ccccc3c2=O)CC1 | inactive | 3.38 µM (active) | – | – | inactive | inactive | – | – | inactive | inactive | 5.35 µM (active)
CCCCCCCCCCCc1ccccc1 | inactive | inactive | inactive | -1.2 | inactive | inactive | – | inactive | inactive | inactive | –
CNC(=O)CN(CCN(CCN(CC(=O)[O-])CC(=O)NC)CC(=O)[O-])CC(=O)[O-].O.[Gd+3] | inactive | inactive | – | 2.96 | inactive | inactive | – | – | inactive | inactive | –
O=C(Nc1ccccc1)c1ccccc1O | inactive | inactive | inactive | – | inactive | – | – | inactive | inactive | inactive | –
C/C=C(/C(=C/C)c1ccc(OC(C)=O)cc1)c1ccc(OC(C)=O)cc1 | inactive | inactive | inactive | – | inactive | inactive | – | inactive | inactive | inactive | –
COS(=O)(=O)C(F)(F)F | inactive | inactive | inactive | 11.7 | inactive | inactive | – | inactive | inactive | inactive | –
CN(C)CCOC(c1ccccc1)c1ccc(Br)cc1 (stereo unspecified) | inactive | inactive | inactive | – | inactive | inactive | 23.9 µM (active) | inactive | – | 23.9 µM (active) | –
CC[N+](C)(CC)CCOC(=O)C(O)(c1ccccc1)C1CCCCC1 (stereo unspecified) | inactive | inactive | inactive | 6.78 | inactive | inactive | – | inactive | inactive | inactive | –
COC(=O)C1=C(C)NC(COC(N)=O)=C(C(=O)OC(C)C)C1c1cccc(Cl)c1Cl (stereo unspecified) | inactive | 26.8 µM (active) | 23.9 µM (active) | – | inactive | 19 µM (active) | – | 2.68 µM (active) | – | – | 26.8 µM (active)
CCCCc1ncc(/C=C(\Cc2cccs2)C(=O)O)n1Cc1ccc(C(=O)O)cc1 | inactive | inactive | – | 2.83 | inactive | inactive | – | – | inactive | inactive | –
CC(C)Nc1ccc(NC(C)C)c2c1C(=O)c1ccccc1C2=O | 25.5 µM (active) | inactive | inactive | -6.09 | 25.5 µM (active) | inactive | 8.07 µM (active) | inactive | inactive | – | –
O=C(Nc1ccc(S(=O)(=O)N2CCOCC2)cc1)c1cc(Cl)ccc1NS(=O)(=O)c1ccc(Cl)s1 | 21.3 µM (active) | inactive | – | -14.7 | 23.9 µM (active) | – | – | – | 26.8 µM (active) | – | –
COc1ccc(-c2nc3ccc(C4=NNC(=O)CC4C)cc3[nH]2)cc1 (stereo unspecified) | inactive | 9.52 µM (active) | inactive | – | inactive | inactive | – | inactive | inactive | inactive | 7.56 µM (active)
CC(=O)OC[C@H]1O[C@@H](n2ncc(=O)[nH]c2=O)[C@H](OC(C)=O)[C@@H]1OC(C)=O | inactive | inactive | inactive | – | inactive | inactive | inactive | inactive | inactive | inactive | –
CCOC(=O)C1=C[C@]2(CC)CCCN3CCc4c(n1c1ccccc41)[C@@H]32 | inactive | inactive | inactive | -21.2 | inactive | inactive | – | inactive | – | – | –
Nc1cc(C(=O)O)c(O)c(S(=O)(=O)O)c1 | inactive | inactive | – | 9.59 | inactive | inactive | inactive | – | inactive | inactive | –
C=C(C)C(=O)OCC | inactive | inactive | – | 2.67 | inactive | inactive | inactive | – | inactive | inactive | –
CN1Cc2cc(C(=O)N3CCC(C4CCNCC4)CC3)ccc2NC(CC(=O)O)C1=O (stereo unspecified) | inactive | inactive | – | 5.98 | inactive | inactive | inactive | inactive | inactive | inactive | –
